Screening results (PubChem BioAssay)
RE007 growth inh: less growth of the S. pombe RE007 Vpr strain; S. pombe RE007 Vpr strain, BacTiter-Glo ATP luminescence, 24 h; Potency, µM (doses to about 92.2 µM), usual class: inhibitors; 0.21% of 360,000 active; active = well fitted falling curve with a large enough effect; inconclusive = small, poorly fitted or top-dose-only effect; inactive = no such curve, though single readings can be large or run the other way; note: nearly all actives have a fitted effect of over 50% in size
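Fission yeast strain RE007, carrying one chromosomally integrated HIV-1 vpr copy, was seeded at OD 0.01 in PMG+AL medium with 23 nL pinned compound. After 24 h at 30 °C and 99% humidity, viability was read by BacTiter-Glo luminescence.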
LmPK inh: LmPK (Leishmania mexicana) enzyme inhibition; Q27686; Potency, µM (top dose mostly 57.5 µM), actives largely listed as inhibitors; 0.37% of 290,000 active; AID 1721; purified LmPK, Kinase-Glo ATP luminescence, 1 h; active = well fitted curve in the direction sought with a large enough effect; inconclusive = small, poorly fitted or top-dose-only effect, or another doubt; inactive = no such curve, though single readings can be large; an effect the other way counts as inactive or inconclusive
Target sequence (Q27686 whole entry, looked up): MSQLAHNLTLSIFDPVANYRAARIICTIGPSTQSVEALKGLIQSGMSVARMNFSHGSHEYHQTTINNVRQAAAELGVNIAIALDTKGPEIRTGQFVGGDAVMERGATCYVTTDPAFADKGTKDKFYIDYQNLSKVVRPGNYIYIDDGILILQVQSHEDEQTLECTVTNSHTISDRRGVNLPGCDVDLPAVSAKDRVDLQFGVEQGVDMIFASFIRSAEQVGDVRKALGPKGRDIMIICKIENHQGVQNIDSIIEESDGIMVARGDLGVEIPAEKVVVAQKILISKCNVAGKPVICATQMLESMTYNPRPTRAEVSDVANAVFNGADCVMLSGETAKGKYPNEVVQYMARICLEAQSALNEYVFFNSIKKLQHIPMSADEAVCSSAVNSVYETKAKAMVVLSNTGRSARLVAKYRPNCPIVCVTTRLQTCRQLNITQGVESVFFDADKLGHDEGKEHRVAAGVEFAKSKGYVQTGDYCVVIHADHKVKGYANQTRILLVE
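qHTS format; LmPK 0.1 nM; substrates PEP 0.5 mM and ADP 0.1 mM. One-hour room-temperature incubation, then coupled luciferase luminescence; 0.5 nM enzyme wells mark activation.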
NS1 function inh: influenza NS1 inhibition | Potency, µM (highest dose often 46.1 µM) | 0.4% of 270,000 active; note: actives are rising curves; nearly all actives have a fitted effect of over 50% in size
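Recovery from NS1-induced slow growth read by OD600 in budding yeast switched to galactose assay medium (pH 6.0, -URA) at 1:100 dilution. Compound 23 nl per well; the matching strain lacking NS1 serves as control.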
Tb PYK inh: inhibitors of Trypanosoma brucei pyruvate kinase; Q57TT1; TbPYK enzyme, Kinase-Glo Plus ATP luminescence, 45 min; Potency, µM (series often up to 76.8 µM), usual class: inhibitors; 0.12% of 410,000 active; AID 624173; active = well fitted curve in the direction sought with a large enough effect; inconclusive = small, poorly fitted or top-dose-only effect, or another doubt; inactive = no such curve, though single readings can be large; an effect the other way counts as inactive or inconclusive; note: nearly all actives have a fitted effect of over 50% in size
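TbPYK + substrate in 50 mM TEA pH 7.2, 100 mM KCl, 10 mM MgCl2, 0.05% BSA, 0.01% Tween-20; cpd pinned; ADP 130 uM final; 45 min RT; Kinase-Glo Plus 10 min; luminescence endpoint.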
NS1 inh valid: validation of influenza NS1 protein function inhibitors; shares compounds with NS1 function inh; influenza NS1 function cell assay, 15-point titration; activity change, negative = inhibition, % at 32.9 µM; 1,400 tested, under 10 active
Hits are given with their value; . = inactive; ? = inconclusive; / = not tested or not shown. Sampled rows, rich in hits. Any-hit rate of the full collection: about 0.77%. Unless noted, calls come from the whole dose curve.

SMILES	RE007 growth inh	LmPK inh	NS1 function inh	Tb PYK inh	NS1 inh valid
CC(=O)Nc1ccc(S(=O)(=O)Nc2cc(-c3cn4ccccc4n3)ccc2C)cc1	/	/	/	.	/
Cc1cccc(NC(=O)CN2C(=O)CCn3nc(-c4cccn4C)cc32)c1C	/	/	/	.	/
CCN(C(=O)CSc1ncc(S(=O)(=O)c2ccc(C)c(Cl)c2)c(=O)[nH]1)c1cccc(C)c1	/	/	/	.	/
C[C@@H](C(=O)O)c1ccc(C2CCCCC2)c2ccccc12	/	/	/	.	/
O=C(c1cc(NC(=O)C23CC4CC(CC(C4)C2)C3)cc(NC(=O)C23CC4CC(CC(C4)C2)C3)c1)N1CCCCC1	.	.	11µM	.	.
C(=N\n1cnnc1)/c1cccc(Oc2ccccc2)c1	.	.	.	.	/
Cc1ccc(-c2n[nH]c(=S)n2/N=C/c2cccs2)cc1	/	.	.	?	/
CCc1ccc(NC(=O)CC2C(=O)N(c3cccc(C)c3)C(=O)N2Cc2ccco2)cc1 (stereo not drawn)	/	/	/	.	/
O=C1c2ccccc2-c2ccc(N(Cc3ccc(Br)cc3)Cc3ccc(Br)cc3)cc21	/	/	.	/	/
CC(C)N(Cc1ccccc1)S(=O)(=O)c1ccc(N2CCCCS2(=O)=O)cc1	/	/	/	.	/
Cc1ccc(CNC(=O)CN2C(=O)COc3ccccc32)cc1	/	/	/	.	/
CN1CCN(CN2C(=O)C3C4C=CC(C3C2=O)C2C3C(=O)N(CN5CCN(C)CC5)C(=O)C3C42)CC1 (stereo not drawn)	/	/	.	/	/
Cc1cc(C)cc(NC(=S)NCc2cccn2C)c1	.	.	10µM	.	.
CCCCN1C(=O)CN(C2CCCCCC2)C(=O)C1c1ccc(OCC)c(OC)c1 (stereo not drawn)	/	/	/	.	/
Cc1ccc2nc(-c3cccc(N)c3)oc2c1	.	.	.	.	/
COc1ccc(OC)c(S(=O)(=O)N(C)CC(=O)O)c1	.	.	1.8µM	.	.
Cn1cccc1CNC(=S)Nc1ccccc1Cl	.	.	/	.	/
COc1ccc(C(CNC(=O)COc2ccc(Cl)c(C)c2)N2CCOCC2)cc1 (stereo not drawn)	/	/	/	.	/
Cc1ccc(C(=O)OCc2cc(=O)n3nc(CC(C)C)sc3n2)cc1	/	/	/	.	/
COc1ccc(CN2C(=O)NC(=O)/C(=C/c3ccc(OC)c(OC)c3OC)C2=O)cc1	.	.	10µM	?	.
COc1cccc2c1nc(C)c1cc(C)oc12	.	.	.	.	/
COc1ccccc1C1N(c2ccc(Cl)cc2)C(=O)C2CCCN21 (stereo not drawn)	.	.	11µM	.	.
O=[N+]([O-])c1ccc(-c2ccc(C=Nc3cccc4ccccc34)o2)cc1	.	.	.	.	/
CN(C)S(=O)(=O)c1cccc(C(=O)OCC(=O)c2ccc3c(c2)NC(=O)CO3)c1	.	.	?	.	.
CCOc1ccc(NC(=O)c2ccc(-c3nc(COc4ccccc4)c(C)o3)cc2)cc1	/	/	/	.	/
SMILES	RE007 growth inh	LmPK inh	NS1 function inh	Tb PYK inh	NS1 inh valid
O=C(Nc1ccc2cn[nH]c2c1)c1c(Cl)cccc1Cl	.	.	.	?	/
CN(C)S(=O)(=O)c1ccc(C(=O)NCc2ccc3[nH]c4c(c3c2)CCCC4)cc1	.	.	16µM	.	.
Cc1cc2ccccc2n1CCNC(=O)c1ccc(S(=O)(=O)N2CCCCC2)cc1	.	.	11µM	.	.
CCCC(=O)Nc1ccc(Cl)c(NC(=S)NC(=O)c2cc3ccccc3o2)c1	.	.	?	.	.
CN(c1ccc(C(=O)N2CCCCC2)cc1)S(C)(=O)=O	.	.	14µM	.	.
COc1ccc(N=CC2=C(O)c3ccccc3C2=O)c(OC)c1	.	?	.	?	/
Cc1nc2c(-c3ccc(F)cc3)c(C)nn2c(C)c1CCC(=O)N1CCC(Cc2ccccc2)CC1	.	.	7.1µM	.	.
CC(C)(C)NC(=O)NC(=O)CN1CCN(c2ccccc2)CC1	.	.	/	.	/
